Source: PubChem
Most compounds without a hit are left out; they make up all but 19% or so of the library.
IL-1B inflam inh: blocks inflammasome-driven IL-1 beta release; THP-1 LPS/ATP IL-1B secretion, AlphaLISA, 16 h; stronger effect = lower value; activity change, % at 57.5 µM; actives 4.7% (n = 360,000); AID 743279; in the data active = activity change below about -50%; inconclusive = mostly about -30% to -49%
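Secreted IL-1B measured by AlphaLISA bead assay after 16 h compound exposure of THP-1 cells; compounds (final up to 57.5 uM) added 1 h before LPS (250 ng/mL) and ATP (1.25 mM) stimulation; lower signal means less secretion.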
DT40 TDP1 CPT: DT40-hTDP1 cell growth loss with CPT; Potency, µM (doses to about 46.2 µM), without a hit: at the highest dose activity change, negative = growth inhibition, usual class: inhibitors; actives 12% (n = 420,000); chicken DT40 Tdp1-/-;hTDP1 cells + 20 nM CPT, ATP luminescence, 48 h; note: potency is the fitted concentration of half-maximal effect; nearly all actives have a fitted effect of over 55% in size
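Chicken DT40 Tdp1-/- cells stably complemented with human TDP1 were seeded at 400 cells/well in medium containing 20 nM camptothecin, exposed to pin-transferred compounds, and grown at 37 °C for at least 48 hr. Viability was read as ATP luminescence.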
HT1080-NT tox: kills 2HG-producing HT-1080-NT fibrosarcoma cells | AID 686970 | HT-1080-NT fibrosarcoma viability, CellTiter-Glo ATP luminescence, 48 h | Potency, µM (top dose mostly 46.1 µM), inactives show at the highest dose activity, negative = less viability, actives largely listed as cytotoxic | actives 1.6% (n = 360,000);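 note: NT is the 2HG producing partner of a matched IDH1 knockdown line; potency is the fitted concentration of half-maximal effect; 0% = DMSO-treated cells and -100% = media-only wells without cells; nearly all actives have a fitted effect of over 55% in size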
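Viability by CellTiter-Glo luminescence after 48 h compound exposure at 37C of HT-1080-NT cells (750/well, RPMI, 5% FBS). % activity scaled between DMSO wells and medium-only wells, then curve-fitted and categorized by curve class.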
DT40 TDP1 no CPT: qHTS for Inhibitors of human tyrosyl-DNA phosphodiesterase 1 (TDP1): qHTS in cells in absence of CPT; DT40 Tdp1-/- hTDP1 cells, no CPT, ATP luminescence, 48 h; Potency, µM (series often up to 46.2 µM), for inactives: top-dose activity change, negative = growth inhibition, usual class: inhibitors; actives 15% (n = 420,000); note: potency is the fitted concentration of half-maximal effect; nearly all actives have a fitted effect of over 55% in size
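A cellular qHTS used chicken DT40 cells lacking endogenous Tdp1 but carrying stably transfected human TDP1. Compounds were applied without camptothecin, and cell growth kinetics were judged by ATP-dependent luminescence after ≥48 hr.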
uPA surface inh: blocks generation of uPA at the cell surface | actives 0.31% (n = 330,000) | Potency, µM (highest dose often 38.3 µM), for inactives: top-dose activity change, negative = inhibition, hits mostly inhibitors | cell surface uPA generation assay, qHTS; active = well fitted inhibition curve with a large enough effect; inconclusive = small, poorly fitted or top-dose-only effect; inactive = no such curve, though single readings can be large or run the other way; tested in mouse RAW 264.7 cells; note: potency is the fitted concentration of half-maximal effect; nearly all actives have a fitted effect of over 55% in size
HT1080 IDH1KD tx: toxicity to HT-1080 IDH1 knockdown cells (counter line); AID 686971; HT-1080 IDH1 knockdown viability, ATP luminescence, 48 h; actives 2% (n = 360,000); Potency, µM (highest dose often 46.1 µM), for inactives: at the top dose activity, negative = toxicity, most hits filed as cytotoxic;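 note: potency is the fitted concentration of half-maximal effect; 0% = DMSO wells and -100% = cell-free medium wells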
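In this qHTS, HT-1080 cells depleted of IDH1 are exposed for 48 h at 37 °C to compound titrations. Toxicity is scored from CellTiter-Glo luminescence, with DMSO as full viability and medium alone as none.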
Starred values were filed as active, the others as inactive; [ ] = remark or other dose. Unless noted, calls come from the whole dose curve; as a rule, active = well fitted curve in the direction sought with a large enough effect; inconclusive = small, poorly fitted or top-dose-only effect, or another doubt; inactive = no such curve, though single readings can be large; an effect the other way counts as inactive or inconclusive. Unless noted, % is set by controls: 0 for no effect and ±100 for the full control effect.

O=C(c1ccco1)N1CCN(C(c2cccs2)c2nnnn2C2CCCC2)CC1 (configuration not stated) was read as IL-1B inflam inh -12, DT40 TDP1 CPT -10%, HT1080-NT tox 0%, DT40 TDP1 no CPT inconclusive, uPA surface inh 7% and HT1080 IDH1KD tx 2%.
CC1CC(NC(=O)/C=C/C(=O)O)CC(C)(C)C1 (configuration not stated) was read as DT40 TDP1 CPT 5%, HT1080-NT tox 0%, DT40 TDP1 no CPT -13%, uPA surface inh -1% and HT1080 IDH1KD tx -9%.
COc1ccc(NC(=O)C(C2CC2)n2c(=O)c(-c3ccccc3)nc3ccccc32)cc1 (configuration not stated) was read as IL-1B inflam inh -17, DT40 TDP1 CPT inconclusive, HT1080-NT tox 1%, DT40 TDP1 no CPT 15µM* and HT1080 IDH1KD tx 0%.
`COc1ccc2[nH]c3c(c2c1)CCN1C(=O)N([C@@H](C)C(=O)NCCc2ccc(OC)c(OC)c2)C(=O)[C@]31C` gave IL-1B inflam inh -1, DT40 TDP1 CPT 23µM*, HT1080-NT tox 1%, DT40 TDP1 no CPT 15µM*, uPA surface inh 11% and HT1080 IDH1KD tx -1%.
Screening Cc1cccc(Nc2nc(N)c([N+](=O)[O-])c(N3CCCC(C)C3)n2)c1 (configuration not stated) returned IL-1B inflam inh -103*, DT40 TDP1 CPT 13µM*, HT1080-NT tox inconclusive, DT40 TDP1 no CPT 10µM*, uPA surface inh -7% and HT1080 IDH1KD tx inconclusive.
`O=C(CCCCCN1C(=O)c2cccc3cccc(c23)C1=O)NCc1cccnc1` gave DT40 TDP1 CPT 2.9µM*, HT1080-NT tox 2.9µM*, DT40 TDP1 no CPT inconclusive, uPA surface inh 8% and HT1080 IDH1KD tx 2.3µM*.
COc1ccccc1CNN was read as IL-1B inflam inh inconclusive, DT40 TDP1 CPT 2.6µM*, HT1080-NT tox -4%, DT40 TDP1 no CPT 5.8µM*, uPA surface inh -3% and HT1080 IDH1KD tx -3%.
For C/C(=C\c1ccco1)C1C(C#N)=C(N)OC2=C1C(=O)CC(C)(C)C2 (configuration not stated) the results were IL-1B inflam inh -1, DT40 TDP1 CPT 26µM*, HT1080-NT tox 3%, DT40 TDP1 no CPT inconclusive, uPA surface inh 0% and HT1080 IDH1KD tx 7%.
O=C(NCCc1ccccc1)c1cc2sccc2n1Cc1ccc(F)cc1 was read as DT40 TDP1 CPT -26% and DT40 TDP1 no CPT -29%.
`O=S(=O)(NCc1ccccc1)c1ccc(Cl)cc1` gave IL-1B inflam inh -3, DT40 TDP1 CPT -7%, HT1080-NT tox -9%, DT40 TDP1 no CPT -7%, uPA surface inh 1% and HT1080 IDH1KD tx -1%.
`CC(C)=C(NC(=O)c1ccccc1)C(=O)NC(Cc1ccccc1)C(=O)O` (configuration not stated) gave IL-1B inflam inh 17, DT40 TDP1 CPT 4%, HT1080-NT tox 9%, DT40 TDP1 no CPT -9%, uPA surface inh 2% and HT1080 IDH1KD tx 14%.
For Cc1ccc(/C=C/S(=O)(=O)NCCC(=O)NCc2ccc(F)cc2)cc1 the results were IL-1B inflam inh -3, DT40 TDP1 CPT -25%, HT1080-NT tox -1%, DT40 TDP1 no CPT inconclusive, uPA surface inh 2% and HT1080 IDH1KD tx 7%.
`Cc1cc(OCC(=O)Nc2c(C(=O)c3ccccc3)oc3ccccc23)cc(C)c1Cl` gave DT40 TDP1 CPT 10% and DT40 TDP1 no CPT 2%.
Screening O=c1oc2ccc3ccccc3c2cc1-c1nnc(Nc2cccc(F)c2)s1 returned DT40 TDP1 CPT -10% and DT40 TDP1 no CPT -20%.
`Cc1ccc(C)c(C2=NNC(=NCc3ccccc3)SC2)c1` gave IL-1B inflam inh 25, DT40 TDP1 CPT inconclusive, HT1080-NT tox inconclusive, DT40 TDP1 no CPT inconclusive, uPA surface inh 2% and HT1080 IDH1KD tx -22%.
CCOc1ccc(NC(=O)NCCc2c(C)nn(C)c2C)cc1 was read as DT40 TDP1 CPT 7% and DT40 TDP1 no CPT -27%.
`CCOc1ccc(CC2NCCc3cc(OCC)c(OCC)cc32)cc1OCC` (configuration not stated) gave IL-1B inflam inh -19, DT40 TDP1 CPT 3.7µM*, HT1080-NT tox -18%, DT40 TDP1 no CPT 4.1µM*, uPA surface inh inconclusive and HT1080 IDH1KD tx -8%.
